Compound activity as filed in PubChem.
An excerpt weighted towards active compounds, which were near 5.7% of everything screened.
B2AR arrestin: qHTS assay of beta-arrestin-biased ligands of beta2-adrenergic receptor; Beta-2 adrenergic receptor (Homo sapiens), P07550; beta-arrestin recruitment to beta2AR, cell-based reporter; Potency, µM (doses to about 46.1 µM), without a hit: top-dose activation, most hits filed as activators; actives 0.02% (n = 330,000);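 further: 0% = DMSO controls and full agonism = EC100 isoproterenol or metaproterenol; nearly all actives have a fitted effect of over 65% in size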
Target sequence (P07550 whole entry, looked up): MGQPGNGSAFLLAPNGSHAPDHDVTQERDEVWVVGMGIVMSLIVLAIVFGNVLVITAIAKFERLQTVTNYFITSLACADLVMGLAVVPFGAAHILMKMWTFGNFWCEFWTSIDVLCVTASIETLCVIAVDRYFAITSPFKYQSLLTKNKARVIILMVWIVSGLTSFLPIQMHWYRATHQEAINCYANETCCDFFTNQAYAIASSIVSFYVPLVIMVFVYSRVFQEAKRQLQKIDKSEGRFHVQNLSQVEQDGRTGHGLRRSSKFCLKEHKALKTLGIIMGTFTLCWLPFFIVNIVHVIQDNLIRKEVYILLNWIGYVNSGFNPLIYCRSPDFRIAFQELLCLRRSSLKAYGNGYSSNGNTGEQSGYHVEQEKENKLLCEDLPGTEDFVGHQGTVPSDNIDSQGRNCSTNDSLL
RORg inh: qHTS for inhibitors of ROR gamma transcriptional activity | Nuclear receptor ROR-gamma (Mus musculus), P51450 | Drosophila S2 Gal4-RORgamma UAS-luciferase reporter, 20 h | Potency, µM (series often up to 53.6 µM), inactives show at the top dose activity change, negative = inhibition, usual class: inhibitors | actives 5.4% (n = 310,000); further: nearly all actives have a fitted effect of over 60% in size
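Drosophila S2 cells stably expressing Gal4-DBD/mouse RORγ fusion under metallothionein promoter plus UAS-luciferase; compound 1 h, then 700 uM CuSO4 induction for 20 h at ambient temperature; inhibition read as reduced luminescence.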
Gal4-VP16 FLuc: VP16 counterscreen qHTS for inhibitors of ROR gamma transcriptional activity. Drosophila S2 Gal4-VP16 UAS-luciferase, luminescence, 20 h. actives 3.5% (n = 310,000). Potency, µM (top dose mostly 53.6 µM), inactives show at the highest dose activity, negative = inhibition, hits mostly inhibitors;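 further: Gal4-VP16 expression switched on by copper sulfate through the metallothionein promoter; nearly all actives have a fitted effect of over 50% in size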
NPSR antagonist: qHTS Assay for Antagonists of the Neuropeptide S Receptor: cAMP Signal Transduction; Q6W5P4; CHO-NPSR cells, cAMP TR-FRET, antagonist mode; Potency, µM (top dose mostly 38.3 µM), inactives show at the highest dose activity change, negative = inhibition, hits mostly inhibitors; actives 1% (n = 220,000); further: nearly all actives have a fitted effect of over 50% in size
Numbers without * were called inactive; ? = inconclusive; nt = not tested or not shown; [ ] = remark or other dose. The call rests on the fitted dose curve; in most records, active means well fitted curve in the direction sought with a large enough effect; inconclusive means small, poorly fitted or top-dose-only effect, or another doubt; inactive means no such curve, though single readings can be large; an effect the other way counts as inactive or inconclusive. Unless noted, on the % scale 0 is the no-effect control and ±100 the full control effect; potency means the concentration at half of the fitted maximal effect.

SMILES	B2AR arrestin	RORg inh	Gal4-VP16 FLuc	NPSR antagonist
CC1(C)S/C(=N/N=C/c2ccco2)NC1=O	0%	13µM*	7.9µM*	11%
Cc1nn(-c2ccccc2)c(Cl)c1/C=C1\SC(=S)N(CCCCCC(=O)O)C1=O	-1%	-6%	-2%	-57%
S=c1[nH]c(-c2ccccc2)cn1/N=C/c1ccc(Br)cc1	2%	0.4µM*	7.1µM*	-32%
Cc1cc(OCC(=O)OCC(=O)Nc2cc(C(F)(F)F)ccc2N2CCOCC2)ccc1Cl	0%	12%	-4%	2%
COCCNC(=S)N/N=C(\C)c1ccccc1OC	3%	2.5µM*	6.3µM*	-31%
O=C(Cc1ccc(F)cc1)NCC1CCCO1 (centres undefined)	0%	11µM*	-21%	-10%
CC[C@H](C)[C@H](NC(=O)[C@H](Cc1ccc(O)cc1)NC(=O)[C@@H](NC(=O)[C@H](CCCN=C(N)N)NC(=O)[C@@H](N)CC(=O)O)C(C)C)C(=O)N[C@@H](Cc1cnc[nH]1)C(=O)N1CCC[C@H]1C(=O)O	nt	1%	4%	nt
CC(=O)N1CCN(c2ccccc2NC(=O)c2cccs2)CC1	0%	-31%	3%	nt
CC1(C(=O)Nc2ccc3ccccc3c2)CC1(Br)Br (centres undefined)	0%	11µM*	?	-9%
O=C(N/C(=C\c1cccnc1)C(=O)N1CCC(O)CC1)c1ccccc1	-1%	-16%	5%	nt
CCOC(=O)Cc1csc(NC(=S)NC(=O)c2ccc(F)cc2)n1	-1%	11µM*	?	-20%[46.1 µM]
S=C(Nc1ccccc1Cl)NC1CC2CCCC(C1)N2C1CC1 (centres undefined)	0%	11µM*	-1%	0%
O=C(CSc1nnnn1-c1ccccc1)Nc1ncc(Cc2ccccc2Cl)s1	-1%	-6%	-22%	11%
CCCC(=O)Nc1ccc2oc(-c3ccc(OC)c(Br)c3)nc2c1	0%	18%	-21%	0%[46.1 µM]
Oc1ccc(C=Nc2ccc(N3CCOCC3)cc2)c(O)c1	-2%	-21%	-2%	-18%[46.1 µM]
Cc1ccc(S(=O)(=O)Nc2ccc(NC(=O)Nc3cccc(C(F)(F)F)c3)cc2)cc1	0%	?	?	?
CCn1c(-c2nn(C)cc2Cl)n[nH]c1=S	-1%	11µM*	?	20%
CC(C)N(C)C	nt	1%	-7%	nt
CCNC(=O)COc1ccc(Br)cc1Cl	0%	30%	29%	5%[46.1 µM]
NC(=S)N=Nc1c(O)n(Cc2ccc(Br)cc2)c2ccccc12	4%	0.79µM*	0.89µM*	-45%
O=C(CC1SC(N2CCCCC2)=NC1=O)Nc1cccc(C(=O)Nc2ncccc2O)c1 (centres undefined)	0%	nt	nt	nt
Cn1ccnc1SCC(=O)c1ccc2ccccc2c1	0%	11µM*	?	-3%
Cn1cc(CNCc2ccc(OC(F)(F)F)cc2)c(-c2ccc3c(c2)OCCO3)n1	-1%	10µM*	3.5µM*	10%
COc1cccc(N2CCN(C(=S)Nc3cc(C)cc(C)c3)CC2)c1	-1%	4µM*	-2%	-7%
COc1cc(/C=N\NC(=O)CC(=O)NCCc2ccccc2)ccc1O	0%	1%	-25%	-10%
SMILES	B2AR arrestin	RORg inh	Gal4-VP16 FLuc	NPSR antagonist
CCOC(=S)NC(=O)c1sc2ccccc2c1Cl	0%	1.3µM*	5.6µM*	7%[46.1 µM]
C[C@]12C[C@@](C)(C=C1/C=C/c1ccc(C(F)(F)F)cc1)C(=O)C[C@H]2c1ccc(C(F)(F)F)cc1	nt	0%	0%	nt
COCCCNC(=S)NC1CC2CCCC(C1)N2Cc1cccs1 (centres undefined)	-1%	10µM*	-2%	-4%[46.1 µM]
CCOC(=O)NN=C1c2ccccc2-c2ccccc21	0%	-34%	-7%	nt
CC(=O)NCCNc1ncnc2ccc(-c3ccc(C(=O)N(C)C)cc3)cc12	nt	-1%	9%	nt
O=C(CSc1nc2nc(-c3cccs3)cc(C(F)(F)F)c2c(=O)[nH]1)Nc1c(F)c(F)c(F)c(F)c1F	0%	25%	9%	-58%
CN1CCN(c2nc(-c3ccccc3C(F)(F)F)nc3ccccc23)CC1	nt	-18%	3%	nt
Cc1c(O)ccc(C(=O)COc2ccccc2F)c1O	0%	23%	-9%	-17%[46.1 µM]
CCNC(=S)N/N=C/c1cc(C)n(-c2ccc(Cl)cc2)c1C	?	1.4µM*	5µM*	-22%
COc1ccccc1NC(=S)N(CCc1ccc(OC)c(OC)c1)Cc1ccccn1	0%	11µM*	17%[10 µM]	-17%
Cc1cccc(C(=O)N2CC(=O)Nc3ccc(F)cc3C2c2ccc(F)cc2)c1 (centres undefined)	0%	?	-10%	nt
O=C(c1ccco1)N1CCN(c2ncnc3c2[nH]c2ccc(Cl)cc23)CC1	0%	3%	14µM*	8%
S=c1[nH]nc(C2CCCCC2)n1/N=C/c1ccc(Cl)cc1	0%	0.35µM*	7.9µM*	nt
CCN(CC)S(=O)(=O)c1ccc(N2CCN(c3ccccc3OC)CC2)c(N)c1	0%	?	22µM*	nt
O=C(O)c1ccc(N/N=C/c2ccc(-c3ccc(Br)cc3)o2)cc1	0%	?	-4%	nt
COc1ccc(NC(=O)N2CCC3(CC2)CCN(C(=O)c2ccco2)CC3)cc1	nt	1%	15%	nt
Cc1cc(Br)c(OCC(=O)NN)c2c1CCC2	0%	-8%	-8%	-18%
O=C(NCCCN1CCOCC1)C1Cc2c(ccc3ccccc23)O1 (centres undefined)	0%	-1%	6%	-1%
C/C(=N\NC(=O)c1cccs1)C(C)(C)C	-1%	13µM*	?	3%
COc1ccc(S(=O)(=O)N(Cc2nc3ccccc3c(=O)[nH]2)C2CCCC2)cc1	-2%	?	13%	-20%[46.1 µM]
Cc1cccc(NC(=S)NC(=O)Cc2ccccc2)c1C	?	4µM*	4.5µM*	nt
Cc1nc2cncnc2n(-c2ccccc2)c1=O	nt	-10%	-19%	nt
[N-]=[N+]=Nc1nc2c(N)ncnc2n1C1OC(CO)C(O)C1O (centres undefined)	nt	-33%	-7%	nt
CSc1nncn1/N=C/c1ccc([N+](=O)[O-])cc1	0%	-14%	?	5%
CCOC(=O)N1CCN(C(=S)NC(=O)c2ccc(F)cc2)CC1	0%	2µM*	3.5µM*	-7%
Cc1nn(CC#N)c(=O)n1-c1ccccc1F	0%	10µM*	4%	-12%[46.1 µM]
Cn1c(CNC(=O)C(Cc2ccccc2)NC(=O)c2ccccc2F)cc(=O)n(C)c1=O (centres undefined)	4%	-1%	-1%	nt
O=C1CC(SCc2nc3ccccc3[nH]2)C(=O)N1c1cccc(F)c1 (centres undefined)	0%	10µM*	14µM*	-7%[46.1 µM]
COc1ccc(CC(=O)N2N=C(C)CC2(O)c2cccnc2)cc1OC (centres undefined)	0%	11µM*	?	36%
COc1ccccc1OCC(=O)Nc1cc(Cl)ccc1Oc1ccccc1	0%	?	-18%	-27%[46.1 µM]
